Methyltransferases – Primary Screen for Target Class Profiling of Small Molecule Inhibitors of Methyltransferases. purified enzyme, MTase-Glo SAH luminescence; hits give low values. calls only at 40 µM. 3.9% of 25,000 active; call rule not given here
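Each enzyme was assayed with SAM and its substrate. SAH formation detected by MTase-Glo luminescence; single-point 40 uM screen[…].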
Active calls of the source: *; i = inactive; + = active, no number; ! = not active in a repeat. Many of the other results were omitted from the sample, so hits are more common in it than they were. % is set by controls: 0 for no effect and ±100 for the full control effect.

SMILES	Methyltransferases
O=C(Nc1ccc(F)c(Cl)c1)c1cnc(-c2ccccc2)nc1-c1ccncc1	i
CSC(=O)OCC1=C[C@@H]2OC(=O)C3=CO[C@@H](O[C@@H]4O[C@H](CO)[C@@H](O)[C@H](O)[C@H]4O)[C@H]1[C@@H]32	+
CCCC1c2ccc(C)n2CCN1C(=O)Nc1ccccc1C(F)(F)F (stereo unspecified)	i
CCCOc1cc2oc(=O)cc(-c3ccccc3)c2cc1Cl	i
CC(O)(CC(=O)O)CC(=O)O[C@@H]1[C@@H](O)[C@H](OCCc2ccccc2)O[C@H](CO)[C@H]1O (stereo partly specified)	i
CCOc1ccccc1CN1C(=O)c2nc3ccccc3n2CC1(C)C(=O)NC1CCCCC1 (stereo unspecified)	i
COc1ccc(-c2nnc3n(Cc4ccccc4)c(=O)c4ccccc4n23)c(OC)c1	i
CCCCCOc1ccc2c(-c3ccccc3)cc(=O)oc2c1	i
OC[C@H]1O[C@@H](n2cnc3c(NC4CCCCC4)ncnc32)[C@H](O)[C@@H]1O	i
COc1cccc(C(=O)N2CCCC(COc3ccccc3C(=O)N3CCOCC3)C2)c1 (stereo unspecified)	i
C=CC[N+]1([C@H]2C[C@H]3[C@@H]4CC[C@H]5C[C@H](OC(C)=O)[C@@H](N6CCCCC6)C[C@]5(C)[C@H]4CC[C@]3(C)[C@H]2OC(=O)CC)CCCCC1	+
N#CC(=C(\N)Sc1ccccc1N)/C(C#N)=C(/N)Sc1ccccc1N	+
COCCN1CC2(CCCN(Cc3cc(C(C)(C)C)n[nH]3)C2)CCC1=O (stereo unspecified)	i
C[C@]12CC[C@@H]3c4ccc(O)cc4C[C@@H](CCCCCCCCCS(=O)CCCC(F)(F)C(F)(F)F)[C@H]3[C@@H]1CC[C@@H]2O (stereo partly specified)	i
CCCC1c2cccn2CCN1C(=O)NCc1cccc(OC)c1 (stereo unspecified)	i
Cc1ccccc1CN1C(=O)c2ccc(-c3ccco3)n2CC1(C)C(=O)NC1CCCCC1C (stereo unspecified)	i
COC(=O)C1=COC(O[C@@H]2O[C@H](CO)[C@@H](O)[C@H](O)[C@H]2O)C2C(C)C(=O)CC12 (stereo partly specified)	i
Oc1cc(CNC(=S)/C=C/c2cc(O)c(O)c(Br)c2)cc(O)c1O	+
O=C(CCn1cncn1)N1CCc2ncnc(N3CC=CC3)c2CC1	i
COc1ccc(NS(=O)(=O)c2cc3c(cc2C)n(C)c(=O)n3C)cc1Cl	i
CC(C)Cn1c(=O)c2ccccc2n2c(SCc3ccccc3)nnc12	i
COc1ccc(CCN(C)CCCOc2nsc(-c3ccccc3)n2)cc1OC	+
CC1(C(=O)NC2CCCCCC2)Cn2c(ccc2-c2ccco2)C(=O)N1Cc1ccccc1 (stereo unspecified)	i
N#Cc1ccc(CN2CCC3(CNc4ccccc4[S+](=O)([O-])N3)C2)cc1 (stereo unspecified)	i
CC(C)c1cnn2c(NCc3ccccc3)cc(N[C@@H](CO)[C@H](O)CO)nc12	i
SMILES	Methyltransferases
Cc1noc(C)c1-c1cnc(Nc2ccc(F)c(Cl)c2)c2c1CCO2	i
Cc1cc2c(cc3n2CC(C)(C(=O)NC2CCCCC2)N(CCc2ccccc2)C3=O)o1 (stereo unspecified)	i
O=C(CCc1nnc2n(CCc3ccccc3)c(=O)c3ccccc3n12)NCCCN1CCOCC1	i
COc1c2cc(c(O[C@@H]3O[C@H](CO)[C@@H](O)[C@H](O)[C@H]3O)c1OC)CCCCC(O)CCc1ccc(O)c-2c1 (stereo partly specified)	+
CC(=O)O[C@H]1[C@H](O)C[C@@]2(C)C(CC[C@]3(C)C2CC=C2C4CC(C)(C)CC[C@]4(C(=O)O)CC[C@]23C)C1(C)C (stereo partly specified)	i
C=CC(=O)Nc1cccc(Nc2nc(Nc3ccc(OCCOC)cc3)ncc2F)c1	+
Cn1c(=O)n(C)c2cc(S(=O)(=O)Nc3ccccc3)c(Cl)cc21	i
O=C1N(Cc2ccc(F)c(F)c2)CCCC12CCN(c1nc3ccccc3o1)C2 (stereo unspecified)	i
COc1ccc(CNC(=O)C(C)n2ccc3cc(S(=O)(=O)N4CCCCC4)ccc32)cc1 (stereo unspecified)	i
O=C(CCCc1nnc2n3nc(-c4ccccc4)nc3c3ccccc3n12)N1CCN(c2ccccn2)CC1	i
C=C(C(=O)O)[C@H]1C[C@]2(C)C(=O)CC[C@]23O[C@H]1C[C@@H]3C	+
COCCN1C(=O)c2ccccc2C(C(=O)Nc2cc(C)ccn2)C12CCCC2 (stereo unspecified)	i
C=CC(C)(CC/C=C(\C)CC/C=C(\C)CC(O)/C=C(\C)C(=O)O)O[C@@H]1O[C@H](CO)[C@@H](O)[C@H](O)[C@H]1O[C@@H]1O[C@H](CO)[C@@H](O)[C@H](O)[C@H]1O (stereo partly specified)	i
Nc1ncnc2c1c(I)cn2C1OC(CO)C(O)C1O (stereo unspecified)	+
CC1(C)CC[C@]2(C(=O)OC3OC(CO)C(O)C(O)C3O)CC[C@]3(C)C(=CCC4[C@@]5(C)C[C@@H](O)[C@H](OC6OC(C(=O)O)C(O)C(O)C6O)C(C)(C)C5CC[C@]43C)[C@@H]2C1 (stereo partly specified)	i
COc1ccc(CNC(=O)CCC2CCCN(C(=O)CCN3CCCCO3)C2)c(OC)c1 (stereo unspecified)	i
Cc1nc(CCNS(=O)(=O)c2c(C)nn(C)c2C)no1	i

From PubChem BioAssay
